# Source: PubChem BioAssay (Tox21)
# Where “and” joins values, the source holds several entries; their conditions need not be identical. Equal entries are not always repeated. Records with an inconclusive call do not appear. A call without a number means that no potency is given here. Where a structure was tested more than once in an assay, its records may differ in their call. Calls of active or inactive are those of the source. Unless noted, calls follow the shape of the full dose curve.
# Key:
# [1] = Nuclear factor erythroid 2-related factor 2/antioxidant responsive element (Nrf2/ARE) small molecule agonists: qHTS cell viability counter screen in human keratinocytes (AID 1919968; active = well fitted curve in the direction sought with a large enough effect in the repeat runs; an effect the other way counts as inactive or inconclusive; also: nearly all actives have a fitted effect of over 55% in size; also: potency is read from the fitted curve at half-maximal effect)
# Outline: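 HaCaT ARE reporter line, 1,500 cells/well; 5 h settle, 37 C/5% CO2; cpd in DMSO pinned; 23 h exposure; CellTiter-Fluor, 1 h; fluorescence.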
# [2] = molecular target: KiSS-1 receptor (Homo sapiens) (UniProt Q969F8); experiment: Human kisspeptin (KISS1R) small molecule agonists, calcium flux assay in KISS1R-HEK293 cells (AID 1920064; active = well fitted curve in the direction sought with a large enough effect in the repeat runs; an effect the other way counts as inactive or inconclusive)
# Outline: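 Stable human KISS1R HEK293 line; 18 h plating, 37 C/5% CO2; calcium dye 1 h 37 C; compound pin transfer; kinetic fluorescence Ex/Em 480/540, 3 min.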
# [3] = G protein-coupled receptor (GPCR) small molecule agonists, calcium flux assay: HEK293 wild type cell line counter screen (AID 1920065)
# Outline: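 Kinetic fluorescence at Ex/Em 480/540, recorded every second over 3 min, served as the read-out after compound addition. Each compound was tested at 15 concentrations in triplicate on cells pre-loaded with calcium dye for 1 h.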
# [4] = p53 small molecule agonists, cell-based qHTS assay with human liver microsomes: qHTS cell viability counter screen (AID 1963579); also: nearly all actives have a fitted effect of over 45% in size
# Outline: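 Viability of p53RE-bla cells is measured as CellTiter-Glo luminescence following a 16 h, 37 C incubation with compound, liver microsomes from human donors and NADPH.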
# [5] = p53 small molecule agonists, cell-based qHTS assay with rat liver microsomes: qHTS cell viability counter screen (AID 1963580); also: nearly all actives have a fitted effect of over 45% in size
# Outline: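 Viability is assessed in parallel with the p53 reporter read: HCT-116 p53RE-bla cells receive compounds plus rat microsomes and NADPH (0.5 mg/mL final apiece), incubate 16 h at 37 C, and then CellTiter-Glo luminescence is recorded.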
# [6] = p53 small molecule agonists, cell-based qHTS assay: qHTS cell viability counter screen (AID 1963581); also: nearly all actives have a fitted effect of over 45% in size; also: potency is read from the fitted curve at half-maximal effect
# Outline: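 HCT-116 p53RE-bla cells, 4,000/well, plated 5 h before compound pin transfer; 16 h at 37 C; bla substrate 2 h RT; then CellTiter-Glo, 30 min RT, luminescence.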
# [7] = p53 small molecule agonists, cell-based qHTS assay (AID 1963582; active = well fitted activation curve with a large enough effect in the signal ratio in the repeat runs, not every such curve was filed as active; the % refers to the signal ratio)
# Outline: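 Reporter line: p53RE-bla. Pre-incubation 5 h, 37 C, 5% CO2; compound (DMSO, pin tool) 16 h, 37 C; B/G FRET substrate 2 h RT; fluorescence intensity read.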
# [8] = molecular target: 5-hydroxytryptamine receptor 2A (Homo sapiens) (UniProt P28223); experiment: 5-hydroxytryptamine receptor 2A (HTR2A) small molecule antagonists, cell-based qHTS assay (AID 1963586); also: nearly all actives have a fitted effect of over 45% in size
# Outline: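 Antagonist-mode intracellular calcium assay: DOI (4 nM) added after 5 min compound pre-incubation at room temperature to dye-loaded HTR2A-CHO cells. Fluorescence followed for 3 min, sampled every second.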
# [9] = molecular target: 5-hydroxytryptamine receptor 2A (Homo sapiens) (UniProt P28223); experiment: 5-hydroxytryptamine receptor 2A (HTR2A) small molecule agonists, cell-based qHTS assay (AID 1963587); also: nearly all actives have a fitted effect of over 30% in size; also: potency is read from the fitted curve at half-maximal effect
# Outline: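 CHO cells stably expressing human HTR2A, plated 18 h, loaded with calcium dye 1 h at 37 C. Agonist mode: compounds added and intracellular calcium fluorescence recorded kinetically for 2 min at 1 sec intervals.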
# [10] = molecular target: Muscarinic acetylcholine receptor M1 (Homo sapiens) (UniProt P11229); experiment: Cholinergic receptor muscarinic 1 (CHRM1) small molecule antagonists, cell-based qHTS assay (AID 1963588); also: nearly all actives have a fitted effect of over 40% in size
# Outline: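 CHRM1-CHO calcium-flux assay, antagonist mode. Cells were seeded 18 h, dye-loaded 1 h at 37 C and given compound for 5 min at RT, then acetylcholine was added at 50nM. FDSS fluorescence was read 3 min; 15 concentrations, three runs.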
# [11] = molecular target: Muscarinic acetylcholine receptor M1 (Homo sapiens) (UniProt P11229); experiment: Cholinergic receptor muscarinic 1 (CHRM1) small molecule agonists, cell-based qHTS assay (AID 1963589); also: nearly all actives have a fitted effect of over 35% in size; also: potency is read from the fitted curve at half-maximal effect
# Outline: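 Human M1 in stable CHO line; 18 h plating, 1 h dye load 37 C; cpd added (agonist mode); Ca2+ fluorescence kinetic read, 1 s intervals; 15 conc, 3 runs.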
# [12] = cAMP Responsive Elements (CRE) small molecule agonists, cell-based qHTS assay (AID 1963590)
# Outline: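 HEK 293T CRE-bla, 2,000 cells/well, 18 h preincubation 37 C/5% CO2; cpds (DMSO) pinned, 3 h; LiveBLAzer B/G FRET substrate, 2 h RT.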
# [13] = molecular target: Beta-2 adrenergic receptor (Homo sapiens) (UniProt P07550); experiment: Adrenergic beta2 receptor (ADRB2) small molecule agonists, cell-based qHTS assay (AID 1963593);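 also: CHO cells stably overexpressing human ADRB2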
# Outline: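 CHO cells stably over-expressing ADRB2 were plated overnight at 37C, then dosed with compounds plus a stimulation mix containing 100uM IBMX and 25uM Ro-20-1724 for 0.5hr at room temperature. cAMP was measured by HTRF competition, 1hr.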
# [14] = molecular target: D(2) dopamine receptor (Homo sapiens) (UniProt P14416); experiment: Dopamine D2 receptor (DRD2) small molecule agonists, cell-based qHTS assay (AID 1963594); also: nearly all actives have a fitted effect of over 35% in size
# Outline: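 HEK293 cells stably expressing human DRD2, pre-treated with PDE inhibitor Ro20-1724 (0.1 mM final) and compound 10 min at room temperature, then stimulated with NKH477 (200nM […]) for 30 min. cAMP read by HTRF (665/620 nm).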
# [15] = molecular target: D(2) dopamine receptor (Homo sapiens) (UniProt P14416); experiment: Dopamine D2 receptor (DRD2) small molecule antagonists, cell-based qHTS assay (AID 1963595; active = well fitted inhibition curve with a large enough effect in the signal ratio in the repeat runs, with a control signal flat; the % refers to the signal ratio)
# Outline: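 HTRF cAMP read-out at 665 and 620 nm emission (340 nm excitation). Antagonist mode: compounds were tested against 12 nM quinpirole in DRD2-HEK293 cells, with 200 nM NKH477 raising cAMP and 0.1 mM Ro20-1724 blocking its breakdown.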
# [16] = p53 small molecule agonists, cell-based qHTS assay with human liver microsomes (AID 1963577);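 also: p53 response element beta-lactamase reporter cells with liver microsomes plus NADPH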
# Outline: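 HLM-supplemented p53RE-bla reporter assay: 16 h compound exposure at 37 C, microsomes and NADPH each 0.5 mg/mL final, read by fluorescence intensity.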
# [17] = p53 small molecule agonists, cell-based qHTS assay with rat liver microsomes (AID 1963578)
# Outline: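 Quantitative HTS of the Tox21 10K library: p53RE-bla cells, rat liver microsomes plus NADPH at 0.5 mg/mL final each, 16 h at 37 C, beta-lactamase fluorescence detection.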
# [18] = cAMP Responsive Elements (CRE) small molecule antagonists, cell-based qHTS assay (AID 1963591; active = well fitted inhibition curve with a large enough effect in the signal ratio in the repeat runs, not every such curve was filed as active; the % refers to the signal ratio)
# Outline: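 Beta-lactamase reporter read by FRET substrate (LiveBLAzer B/G) after 2 h at room temperature. CRE-bla HEK293T cells had received compound plus 0.25 uM (final) NKH477 for 3 h at 37 °C.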
# [19] = molecular target: Beta-2 adrenergic receptor (Homo sapiens) (UniProt P07550); experiment: Adrenergic beta2 receptor (ADRB2) small molecule antagonists, cell-based qHTS assay (AID 1963592); also: series mostly up to about 92 µM; nearly all actives have a fitted effect of over 50% in size
# Outline: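 Cells (CHO, stable ADRB2 overexpression) incubated 18-20hr at 37C; compounds added from DMSO; agonist mix (1nM isoproterenol, 100uM IBMX, 25uM Ro-20-1724) added; 0.5hr RT; d2-cAMP and anti-cAMP-cryptate added; 1hr RT; 665/615 nm read.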
# [20] = molecular target: Gonadotropin-releasing hormone receptor (Homo sapiens) (UniProt P30968); experiment: Human gonadotropin-releasing hormone receptor (GnRHR) small molecule agonists, calcium flux assay in GnRHR-HEK293 cells (AID 1920063); also: nearly all actives have a fitted effect of over 35% in size
# Outline: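 GnRHR-HEK293, 1500 cells/well, 18 h 37 C/5% CO2; Ca dye 1 h 37 C; cpd pinned (DMSO), agonist mode; kinetic FL 480/540, 3 min, 1 s reads; 15 conc, n=3.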
# Sequence of 5-hydroxytryptamine receptor 2A (Homo sapiens) (P28223 whole entry, looked up): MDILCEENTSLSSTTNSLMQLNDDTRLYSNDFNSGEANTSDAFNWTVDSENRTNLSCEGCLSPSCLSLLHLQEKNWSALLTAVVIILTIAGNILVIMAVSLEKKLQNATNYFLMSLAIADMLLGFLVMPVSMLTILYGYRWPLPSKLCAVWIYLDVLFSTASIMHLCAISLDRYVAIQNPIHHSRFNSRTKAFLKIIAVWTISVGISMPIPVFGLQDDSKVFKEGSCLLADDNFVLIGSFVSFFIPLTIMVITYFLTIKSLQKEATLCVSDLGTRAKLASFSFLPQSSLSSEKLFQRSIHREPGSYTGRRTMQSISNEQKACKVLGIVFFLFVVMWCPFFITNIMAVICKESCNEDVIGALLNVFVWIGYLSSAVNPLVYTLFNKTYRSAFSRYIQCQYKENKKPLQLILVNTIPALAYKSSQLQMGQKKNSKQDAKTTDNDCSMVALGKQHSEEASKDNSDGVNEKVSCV
# Sequence of Beta-2 adrenergic receptor (Homo sapiens) (P07550 whole entry, looked up): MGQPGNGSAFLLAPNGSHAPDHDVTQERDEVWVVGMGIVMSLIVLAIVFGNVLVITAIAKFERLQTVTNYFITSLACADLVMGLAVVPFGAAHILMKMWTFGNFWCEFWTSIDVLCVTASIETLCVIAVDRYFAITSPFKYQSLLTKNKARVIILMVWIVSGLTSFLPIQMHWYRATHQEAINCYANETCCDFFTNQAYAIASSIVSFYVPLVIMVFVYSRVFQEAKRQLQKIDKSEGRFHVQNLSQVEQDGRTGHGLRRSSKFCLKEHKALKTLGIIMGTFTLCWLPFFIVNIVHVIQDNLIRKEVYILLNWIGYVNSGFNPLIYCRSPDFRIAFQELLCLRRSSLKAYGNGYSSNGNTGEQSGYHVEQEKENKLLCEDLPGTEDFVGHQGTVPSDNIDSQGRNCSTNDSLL
# Sequence of Gonadotropin-releasing hormone receptor (Homo sapiens) (P30968 whole entry, looked up): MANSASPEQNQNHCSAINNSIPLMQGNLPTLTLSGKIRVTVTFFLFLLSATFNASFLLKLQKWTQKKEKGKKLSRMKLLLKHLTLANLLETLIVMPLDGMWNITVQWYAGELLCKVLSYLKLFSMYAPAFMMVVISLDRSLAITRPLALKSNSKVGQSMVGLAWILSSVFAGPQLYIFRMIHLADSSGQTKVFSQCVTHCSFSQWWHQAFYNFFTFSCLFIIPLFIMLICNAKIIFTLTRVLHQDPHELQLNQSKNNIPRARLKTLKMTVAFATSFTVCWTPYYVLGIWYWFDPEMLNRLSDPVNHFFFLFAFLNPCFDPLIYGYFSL
# Sequence of Muscarinic acetylcholine receptor M1 (Homo sapiens) (P11229 whole entry, looked up): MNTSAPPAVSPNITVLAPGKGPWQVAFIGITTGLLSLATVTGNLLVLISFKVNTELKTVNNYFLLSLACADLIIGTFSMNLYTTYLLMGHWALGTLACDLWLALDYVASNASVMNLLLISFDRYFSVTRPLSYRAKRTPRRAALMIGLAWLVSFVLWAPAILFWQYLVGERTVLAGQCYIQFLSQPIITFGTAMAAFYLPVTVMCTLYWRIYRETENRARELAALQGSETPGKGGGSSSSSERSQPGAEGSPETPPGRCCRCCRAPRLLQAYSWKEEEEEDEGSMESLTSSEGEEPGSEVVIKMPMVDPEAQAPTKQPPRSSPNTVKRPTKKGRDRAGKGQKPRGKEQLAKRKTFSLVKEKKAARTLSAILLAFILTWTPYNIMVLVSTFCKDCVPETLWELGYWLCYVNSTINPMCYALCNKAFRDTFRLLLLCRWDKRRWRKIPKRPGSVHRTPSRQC
# Sequence of KiSS-1 receptor (Homo sapiens) (Q969F8 whole entry, looked up): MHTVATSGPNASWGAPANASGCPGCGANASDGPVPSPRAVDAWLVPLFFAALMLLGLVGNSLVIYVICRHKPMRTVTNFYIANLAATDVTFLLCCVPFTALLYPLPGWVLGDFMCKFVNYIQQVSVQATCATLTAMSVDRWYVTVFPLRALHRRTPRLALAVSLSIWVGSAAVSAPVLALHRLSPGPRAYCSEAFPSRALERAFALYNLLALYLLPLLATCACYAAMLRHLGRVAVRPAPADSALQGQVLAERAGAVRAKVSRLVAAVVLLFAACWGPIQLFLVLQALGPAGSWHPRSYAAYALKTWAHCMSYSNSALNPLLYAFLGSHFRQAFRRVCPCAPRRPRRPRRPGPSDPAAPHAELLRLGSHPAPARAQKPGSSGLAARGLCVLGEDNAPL
# Sequence of D(2) dopamine receptor (Homo sapiens) (P14416 whole entry, looked up): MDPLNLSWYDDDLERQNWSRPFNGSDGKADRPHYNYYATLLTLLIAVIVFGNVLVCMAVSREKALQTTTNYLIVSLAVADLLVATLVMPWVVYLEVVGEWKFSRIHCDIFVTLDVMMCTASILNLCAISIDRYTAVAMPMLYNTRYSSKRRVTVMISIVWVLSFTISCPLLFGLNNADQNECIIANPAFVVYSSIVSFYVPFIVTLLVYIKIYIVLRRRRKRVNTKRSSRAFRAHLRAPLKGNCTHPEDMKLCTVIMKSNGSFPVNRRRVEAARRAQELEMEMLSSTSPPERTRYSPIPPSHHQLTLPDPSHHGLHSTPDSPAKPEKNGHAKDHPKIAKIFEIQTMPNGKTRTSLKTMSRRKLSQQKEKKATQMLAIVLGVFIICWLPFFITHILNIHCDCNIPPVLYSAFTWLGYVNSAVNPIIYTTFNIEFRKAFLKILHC
SMILES,Potency [1],Potency [2],Potency [3],Potency [4],Potency [5],Potency [6],Potency [7],Potency [8],Potency [9],Potency [10],Potency [11],Potency [12],Potency [13],Potency [14],Potency [15],Potency [16],Potency [17],Potency [18],Potency [19],Potency [20]
CCOP(=S)(OCC)SCCSCC,inactive,inactive,inactive,inactive,inactive,inactive,inactive,inactive,inactive,inactive,inactive,inactive,inactive,inactive,inactive,,,,,
CCCCC#N,inactive,inactive,,inactive,inactive,inactive,inactive,inactive,inactive,inactive,inactive,,,inactive,inactive,inactive,inactive,inactive,inactive,
[Cd+2].[Cl-].[Cl-],27.5 µM (active) and 43.3 µM (active),,inactive,inactive,inactive,36.7 µM (active),,,inactive,inactive,inactive,inactive,,inactive,inactive,,,,inactive,inactive
CN(C)c1ccc(N=O)cc1,27.4 µM (active) and 54.5 µM (active),inactive,inactive,inactive,inactive,inactive,,inactive,inactive,,inactive,,,,,inactive,,,,
CCCCCc1cc(O)cc(O)c1,inactive,inactive,,inactive,inactive,,inactive,inactive,,,inactive,,inactive,inactive,inactive,inactive,,inactive,inactive,inactive
COP(=O)(OC)OC,inactive,,inactive,inactive,inactive,inactive,inactive,inactive,55.4 µM (active) and inactive,inactive,49.4 µM (active) and inactive,,inactive,inactive,inactive,inactive,inactive,inactive,inactive,
CCn1cc[n+](C)c1,inactive,inactive,inactive,inactive,inactive,inactive,,inactive,inactive,inactive,inactive,,inactive,,inactive,,,inactive,inactive,
COCCC#N,,inactive,inactive,inactive,inactive,inactive,inactive,inactive,inactive,inactive,inactive,inactive,inactive,,,inactive,inactive,inactive,inactive,inactive
O=NN1CCCCCCC1,,inactive,inactive,inactive,inactive,inactive,,inactive,inactive,,inactive,inactive,inactive,inactive,inactive,inactive,inactive,inactive,inactive,inactive
NN=C(N)N,,inactive,inactive,inactive,inactive,inactive,,inactive,inactive,inactive,inactive,inactive,inactive,inactive,inactive,,,inactive,inactive,inactive
Fc1cc(Br)ccc1CBr,,inactive,inactive,inactive,inactive,inactive,,inactive,inactive,inactive,inactive,,,inactive,inactive,inactive,inactive,inactive,inactive,
Clc1ccc(C(Cl)(Cl)Cl)c(Cl)c1,,inactive,inactive,inactive,inactive,inactive,inactive,inactive,inactive,inactive,inactive,inactive,inactive,inactive,inactive,inactive,inactive,inactive,inactive,inactive
Cc1coc2c1CCC(C)C2 (stereo not given),,inactive,inactive,inactive,inactive,inactive,inactive,inactive,inactive,inactive,inactive,inactive,,inactive,inactive,inactive,inactive,inactive,inactive,inactive
CCn1cc[n+](C)c1C,,,,inactive,inactive,inactive,,,inactive,inactive,inactive,inactive,inactive,inactive,inactive,,,inactive,inactive,inactive
Nc1cccc(Cl)c1,,inactive,inactive,inactive,inactive,,inactive,inactive,inactive,inactive,inactive,inactive,inactive,inactive,inactive,,inactive,inactive,inactive,inactive
CCc1cnc(C2=NC(C)(C(C)C)C(=O)N2)c(C(=O)O)c1 (stereo not given),,,inactive,inactive,inactive,inactive,,inactive,inactive,inactive,inactive,inactive,inactive,inactive,inactive,,,inactive,inactive,
